In PMC7862700, “An all-to-all approach to the identification of sequence-specific readers for epigenetic DNA modifications on cytosine” one finds binding signal data, which are given here for 1 sequence.

Common to all, as to assay: DAPPL (digital affinity profiling via proximity ligation, sequencing); 10 mM Tris-HCl pH 7.5, 50 mM NaCl, 1 mM DTT, 4% glycerol, room temperature, 30 min; GST-TFs on glutathione beads, 16-mer random dsDNA library, 0.1% formaldehyde crosslink after washing; high values mean tight binding
One test deals with T1, FEV (Homo sapiens, UniProt Q99581 1-238).
T1 sequence: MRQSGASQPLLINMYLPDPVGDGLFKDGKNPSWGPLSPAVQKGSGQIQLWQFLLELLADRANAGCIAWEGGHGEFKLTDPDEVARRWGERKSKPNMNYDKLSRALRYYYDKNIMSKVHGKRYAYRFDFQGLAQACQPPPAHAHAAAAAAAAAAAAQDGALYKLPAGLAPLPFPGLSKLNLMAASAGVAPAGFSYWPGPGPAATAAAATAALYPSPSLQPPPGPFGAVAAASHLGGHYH
The conditions noted are these: protein: recombinant; tags: N-terminal GST; dsDNA, one strand shown. Put shortly: (§1)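 Binding signal is each hexamer's read frequency for a factor divided by its frequency in the tag-only sample. The factors were GST-fused human transcription factors from yeast, captured on glutathione beads, DNA-barcoded and pooled with that sample. Pools were incubated with 200 nmole of a random double-stranded 16-mer DNA library in Tris/NaCl/DTT/glycerol buffer at room temperature for 30 min, then washed, crosslinked with 0.1% formaldehyde, proximity-ligated with BsaI/T4 ligase (1 h, 37 °C), PCR-amplified and sequenced on an Illumina NextSeq500.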

The target in a further test is ETV5 (Homo sapiens, UniProt P41161 1-510). As to conditions: protein: recombinant; tags: N-terminal GST; dsDNA, one strand shown. Put shortly: as §1
Chain of ETV5 (P41161 whole entry): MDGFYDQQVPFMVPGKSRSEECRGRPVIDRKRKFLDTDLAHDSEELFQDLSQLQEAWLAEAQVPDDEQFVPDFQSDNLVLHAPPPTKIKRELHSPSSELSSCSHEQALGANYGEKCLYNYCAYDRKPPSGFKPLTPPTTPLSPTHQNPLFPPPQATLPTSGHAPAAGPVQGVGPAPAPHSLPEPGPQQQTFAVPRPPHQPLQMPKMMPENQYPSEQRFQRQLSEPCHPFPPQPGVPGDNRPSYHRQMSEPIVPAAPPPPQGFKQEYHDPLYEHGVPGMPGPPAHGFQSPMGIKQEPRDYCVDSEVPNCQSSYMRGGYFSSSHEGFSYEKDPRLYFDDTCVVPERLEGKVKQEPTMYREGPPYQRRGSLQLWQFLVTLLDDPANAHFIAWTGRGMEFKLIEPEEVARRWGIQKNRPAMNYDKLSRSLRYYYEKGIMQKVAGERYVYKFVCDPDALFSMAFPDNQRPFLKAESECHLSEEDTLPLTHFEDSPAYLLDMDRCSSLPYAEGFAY
Another test addresses HSF1 (Homo sapiens, UniProt Q00613 1-529). The conditions noted are these: protein: recombinant; tags: N-terminal GST; chain copies: 3; dsDNA, one strand shown. The procedure, abridged:
as §1

The next test concerns the target T2, SPIC (Homo sapiens, UniProt Q8N5J4 1-248).
T2 sequence: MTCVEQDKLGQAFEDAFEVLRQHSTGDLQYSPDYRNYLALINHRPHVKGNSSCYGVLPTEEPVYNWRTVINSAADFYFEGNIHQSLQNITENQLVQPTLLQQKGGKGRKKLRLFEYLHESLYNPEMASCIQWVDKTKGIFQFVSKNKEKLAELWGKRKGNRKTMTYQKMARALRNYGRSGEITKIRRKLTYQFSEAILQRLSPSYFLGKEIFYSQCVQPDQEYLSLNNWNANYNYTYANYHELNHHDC
The conditions noted are these: protein: recombinant; tags: N-terminal GST; dsDNA, one strand shown. Put shortly: as §1

The target of another test is ELF4 (Homo sapiens, UniProt Q99607 1-663). The conditions noted are these: protein: recombinant; tags: N-terminal GST; dsDNA, one strand shown. Put shortly:
as §1

Another test concerns the target T3, ELK4 (Homo sapiens, UniProt P28324-2 1-405).
T3 sequence: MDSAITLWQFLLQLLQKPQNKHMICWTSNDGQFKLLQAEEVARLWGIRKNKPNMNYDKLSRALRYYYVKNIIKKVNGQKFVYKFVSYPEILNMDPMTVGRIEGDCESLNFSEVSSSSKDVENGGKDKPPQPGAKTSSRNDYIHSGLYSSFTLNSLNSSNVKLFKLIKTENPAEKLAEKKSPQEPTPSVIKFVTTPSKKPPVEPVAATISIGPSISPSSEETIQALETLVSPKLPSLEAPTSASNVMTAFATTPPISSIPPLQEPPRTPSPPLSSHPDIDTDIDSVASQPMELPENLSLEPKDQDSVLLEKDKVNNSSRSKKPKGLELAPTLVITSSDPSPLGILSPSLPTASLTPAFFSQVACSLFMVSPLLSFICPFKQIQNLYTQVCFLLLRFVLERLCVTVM
The conditions noted are these: protein: recombinant; tags: N-terminal GST; dsDNA, one strand shown. Put shortly: as §1

The target of another test is T4, ETV2 (Homo sapiens, UniProt O00321 1-342).
T4 sequence: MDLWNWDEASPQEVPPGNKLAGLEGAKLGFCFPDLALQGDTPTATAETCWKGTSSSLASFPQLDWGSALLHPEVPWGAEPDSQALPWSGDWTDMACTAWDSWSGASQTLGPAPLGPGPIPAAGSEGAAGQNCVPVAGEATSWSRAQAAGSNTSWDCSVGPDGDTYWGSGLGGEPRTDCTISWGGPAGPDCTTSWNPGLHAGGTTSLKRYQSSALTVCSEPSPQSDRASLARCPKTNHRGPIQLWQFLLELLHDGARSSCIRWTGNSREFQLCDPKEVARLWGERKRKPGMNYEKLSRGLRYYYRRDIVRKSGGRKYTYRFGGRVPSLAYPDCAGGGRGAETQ
The conditions noted are these: protein: recombinant; tags: N-terminal GST; dsDNA, one strand shown. The procedure, abridged:
as §1

Another test addresses T5, ELF3 (Homo sapiens, UniProt P78545 1-371).
T5 sequence: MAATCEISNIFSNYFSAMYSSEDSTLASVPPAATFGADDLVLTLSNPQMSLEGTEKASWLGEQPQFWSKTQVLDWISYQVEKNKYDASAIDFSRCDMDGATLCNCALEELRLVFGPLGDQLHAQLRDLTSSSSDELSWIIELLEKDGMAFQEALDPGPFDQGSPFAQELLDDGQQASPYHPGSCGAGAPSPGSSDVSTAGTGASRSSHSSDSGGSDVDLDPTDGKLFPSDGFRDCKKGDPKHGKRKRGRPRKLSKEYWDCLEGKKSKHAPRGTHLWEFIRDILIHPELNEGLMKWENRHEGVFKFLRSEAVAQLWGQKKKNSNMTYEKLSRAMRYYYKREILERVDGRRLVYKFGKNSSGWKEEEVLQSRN
As to conditions: protein: recombinant; tags: N-terminal GST; dsDNA, one strand shown. Put shortly: as §1

The next test concerns the target CRX (Homo sapiens, UniProt O43186 1-299). As to conditions: protein: recombinant; tags: N-terminal GST; dsDNA, one strand shown. The procedure, abridged: as §1
Another test has as its target ETV1 (Homo sapiens, UniProt P50549 1-477). The conditions noted are these: protein: recombinant; tags: N-terminal GST; dsDNA, one strand shown. The procedure, abridged:
as §1

The target in a further test is T6, ERF (Homo sapiens, UniProt P50548 1-548).
T6 sequence: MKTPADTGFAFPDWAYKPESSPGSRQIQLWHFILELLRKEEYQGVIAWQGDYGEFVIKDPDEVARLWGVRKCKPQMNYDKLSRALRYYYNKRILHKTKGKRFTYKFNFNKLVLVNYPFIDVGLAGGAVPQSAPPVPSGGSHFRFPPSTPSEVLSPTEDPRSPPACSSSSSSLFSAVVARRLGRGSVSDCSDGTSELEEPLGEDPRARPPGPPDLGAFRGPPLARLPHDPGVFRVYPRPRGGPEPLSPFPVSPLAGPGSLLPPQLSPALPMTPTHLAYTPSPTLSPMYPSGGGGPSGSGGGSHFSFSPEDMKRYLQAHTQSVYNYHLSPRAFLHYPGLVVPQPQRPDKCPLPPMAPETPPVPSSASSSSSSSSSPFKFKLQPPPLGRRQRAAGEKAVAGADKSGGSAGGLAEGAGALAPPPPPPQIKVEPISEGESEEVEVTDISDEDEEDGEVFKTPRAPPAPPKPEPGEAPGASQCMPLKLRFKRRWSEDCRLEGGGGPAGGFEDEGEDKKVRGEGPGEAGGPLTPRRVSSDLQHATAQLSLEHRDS
As to conditions: protein: recombinant; tags: N-terminal GST; dsDNA, one strand shown. The procedure, abridged: as §1

The target in the next test is T7, ETV3L (Homo sapiens, UniProt Q6ZN32 1-361).
T7 sequence: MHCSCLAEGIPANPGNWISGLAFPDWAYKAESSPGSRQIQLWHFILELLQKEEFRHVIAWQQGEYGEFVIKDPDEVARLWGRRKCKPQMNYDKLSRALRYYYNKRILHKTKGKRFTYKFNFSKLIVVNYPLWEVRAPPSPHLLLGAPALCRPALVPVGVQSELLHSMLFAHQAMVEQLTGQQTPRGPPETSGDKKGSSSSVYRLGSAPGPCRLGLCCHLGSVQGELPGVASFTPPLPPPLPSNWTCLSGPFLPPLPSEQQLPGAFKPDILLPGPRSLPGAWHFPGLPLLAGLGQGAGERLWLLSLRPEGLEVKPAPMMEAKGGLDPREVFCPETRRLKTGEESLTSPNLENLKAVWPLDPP
As to conditions: protein: recombinant; tags: N-terminal GST; dsDNA, one strand shown. The procedure, abridged:
as §1

Another test deals with T8, ETS2 (Homo sapiens, UniProt P15036 1-469).
T8 sequence: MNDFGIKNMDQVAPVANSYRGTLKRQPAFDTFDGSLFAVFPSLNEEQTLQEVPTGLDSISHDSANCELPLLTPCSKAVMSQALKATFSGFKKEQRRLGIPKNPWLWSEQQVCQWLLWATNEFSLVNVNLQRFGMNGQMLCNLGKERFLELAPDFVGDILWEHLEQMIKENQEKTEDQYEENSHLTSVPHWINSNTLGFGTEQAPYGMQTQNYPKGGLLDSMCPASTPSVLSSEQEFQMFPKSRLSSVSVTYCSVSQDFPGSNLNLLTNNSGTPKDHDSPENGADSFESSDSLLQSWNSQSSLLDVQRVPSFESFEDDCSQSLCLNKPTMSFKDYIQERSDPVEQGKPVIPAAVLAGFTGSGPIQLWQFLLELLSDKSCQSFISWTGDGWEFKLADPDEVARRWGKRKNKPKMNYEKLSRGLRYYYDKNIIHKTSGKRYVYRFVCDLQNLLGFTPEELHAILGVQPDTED
As to conditions: protein: recombinant; tags: N-terminal GST; dsDNA, one strand shown. The procedure, abridged:
as §1

The target in another test is T9, SPDEF (Homo sapiens, UniProt O95238 1-335).
T9 sequence: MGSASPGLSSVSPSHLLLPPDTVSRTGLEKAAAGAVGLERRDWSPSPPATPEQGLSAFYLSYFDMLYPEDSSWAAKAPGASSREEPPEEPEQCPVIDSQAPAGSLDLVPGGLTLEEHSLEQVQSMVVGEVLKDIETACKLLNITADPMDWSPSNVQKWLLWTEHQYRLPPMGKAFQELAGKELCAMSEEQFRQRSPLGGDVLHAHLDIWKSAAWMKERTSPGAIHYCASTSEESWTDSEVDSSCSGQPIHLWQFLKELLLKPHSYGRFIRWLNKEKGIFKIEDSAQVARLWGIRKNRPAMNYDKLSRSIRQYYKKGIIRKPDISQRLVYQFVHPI
The conditions noted are these: protein: recombinant; tags: N-terminal GST; dsDNA, one strand shown. Put shortly: as §1

A further test concerns the target T10, ETV7 (Homo sapiens, UniProt Q9Y603 1-341).
T10 sequence: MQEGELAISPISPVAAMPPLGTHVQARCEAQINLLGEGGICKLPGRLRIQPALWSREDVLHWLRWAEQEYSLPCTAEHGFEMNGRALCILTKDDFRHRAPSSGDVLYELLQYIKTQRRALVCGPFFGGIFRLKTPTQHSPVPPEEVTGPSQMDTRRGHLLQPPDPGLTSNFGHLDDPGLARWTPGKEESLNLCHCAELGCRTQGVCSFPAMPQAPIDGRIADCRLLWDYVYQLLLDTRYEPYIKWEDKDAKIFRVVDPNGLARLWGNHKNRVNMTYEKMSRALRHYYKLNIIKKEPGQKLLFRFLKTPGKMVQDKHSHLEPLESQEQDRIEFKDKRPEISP
As to conditions: protein: recombinant; tags: N-terminal GST; dsDNA, one strand shown. Put shortly:
as §1

Another test deals with T11, ELF5 (Homo sapiens, UniProt Q9UKW6-2 1-255).
T11 sequence: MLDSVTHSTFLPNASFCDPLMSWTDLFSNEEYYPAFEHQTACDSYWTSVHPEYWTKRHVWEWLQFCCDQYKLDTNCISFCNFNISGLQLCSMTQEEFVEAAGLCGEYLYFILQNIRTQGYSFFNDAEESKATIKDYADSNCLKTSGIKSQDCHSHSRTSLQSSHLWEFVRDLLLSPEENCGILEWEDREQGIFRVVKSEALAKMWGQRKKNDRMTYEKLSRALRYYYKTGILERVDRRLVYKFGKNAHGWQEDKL
As to conditions: protein: recombinant; tags: N-terminal GST; dsDNA, one strand shown. Put shortly:
as §1

The target in another test is T12, ETV3 (Homo sapiens, UniProt P41162-2 1-143).
T12 sequence: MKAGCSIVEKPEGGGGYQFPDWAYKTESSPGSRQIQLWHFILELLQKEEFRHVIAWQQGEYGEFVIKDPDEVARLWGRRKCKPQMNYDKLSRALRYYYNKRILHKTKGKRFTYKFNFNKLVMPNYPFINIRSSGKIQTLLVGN
As to conditions: protein: recombinant; tags: N-terminal GST; dsDNA, one strand shown. The procedure, abridged:
as §1

In the next test the target is ETV6 (Homo sapiens, UniProt P41212 1-452). As to conditions: protein: recombinant; tags: N-terminal GST; dsDNA, one strand shown. Put shortly: as §1
Chain of ETV6 (P41212 whole entry): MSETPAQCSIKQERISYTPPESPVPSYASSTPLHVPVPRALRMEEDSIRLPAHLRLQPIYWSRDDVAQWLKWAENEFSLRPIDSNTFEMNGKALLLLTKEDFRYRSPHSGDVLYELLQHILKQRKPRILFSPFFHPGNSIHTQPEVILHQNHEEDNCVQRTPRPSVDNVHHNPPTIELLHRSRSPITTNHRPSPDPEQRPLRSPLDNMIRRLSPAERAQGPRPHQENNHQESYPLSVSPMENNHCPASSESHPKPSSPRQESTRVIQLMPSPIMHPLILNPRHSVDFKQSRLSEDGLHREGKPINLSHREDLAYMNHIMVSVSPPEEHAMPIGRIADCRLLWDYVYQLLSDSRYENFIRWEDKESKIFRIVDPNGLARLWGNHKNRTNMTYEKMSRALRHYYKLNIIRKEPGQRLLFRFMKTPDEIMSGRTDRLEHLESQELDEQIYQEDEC

Chain of HSF1 (Q00613 whole entry): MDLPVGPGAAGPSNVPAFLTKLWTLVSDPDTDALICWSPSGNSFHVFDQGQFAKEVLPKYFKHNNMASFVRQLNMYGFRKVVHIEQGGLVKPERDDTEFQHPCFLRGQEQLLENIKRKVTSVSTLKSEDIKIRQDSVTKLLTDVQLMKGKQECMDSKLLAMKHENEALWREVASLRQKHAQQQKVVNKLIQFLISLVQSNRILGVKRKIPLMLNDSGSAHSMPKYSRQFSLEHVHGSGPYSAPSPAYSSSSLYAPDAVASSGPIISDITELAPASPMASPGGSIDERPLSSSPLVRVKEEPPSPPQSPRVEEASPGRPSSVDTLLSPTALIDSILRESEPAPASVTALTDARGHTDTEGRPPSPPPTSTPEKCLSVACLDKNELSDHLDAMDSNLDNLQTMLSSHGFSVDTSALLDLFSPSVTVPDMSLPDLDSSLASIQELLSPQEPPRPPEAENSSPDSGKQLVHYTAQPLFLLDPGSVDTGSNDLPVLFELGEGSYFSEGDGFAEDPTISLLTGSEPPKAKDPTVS
Chain of ELF4 (Q99607 whole entry): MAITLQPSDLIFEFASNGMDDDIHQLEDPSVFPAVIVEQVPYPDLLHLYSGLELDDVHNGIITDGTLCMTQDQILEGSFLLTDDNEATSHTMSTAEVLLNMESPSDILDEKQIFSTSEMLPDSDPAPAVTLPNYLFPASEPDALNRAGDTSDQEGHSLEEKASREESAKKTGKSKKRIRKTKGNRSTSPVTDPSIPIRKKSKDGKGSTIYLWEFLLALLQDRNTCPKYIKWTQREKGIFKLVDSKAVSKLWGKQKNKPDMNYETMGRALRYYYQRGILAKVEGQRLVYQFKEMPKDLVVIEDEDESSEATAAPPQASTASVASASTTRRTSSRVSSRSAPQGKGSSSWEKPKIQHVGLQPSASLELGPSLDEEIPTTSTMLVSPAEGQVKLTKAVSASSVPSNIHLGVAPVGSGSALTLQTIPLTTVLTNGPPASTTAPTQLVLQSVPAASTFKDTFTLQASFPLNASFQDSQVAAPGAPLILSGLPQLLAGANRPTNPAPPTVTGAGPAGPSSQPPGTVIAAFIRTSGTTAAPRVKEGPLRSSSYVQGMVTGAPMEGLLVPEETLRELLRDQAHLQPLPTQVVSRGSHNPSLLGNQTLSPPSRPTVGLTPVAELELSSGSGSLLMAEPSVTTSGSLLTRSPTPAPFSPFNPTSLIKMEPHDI
Chain of ETV1 (P50549 whole entry): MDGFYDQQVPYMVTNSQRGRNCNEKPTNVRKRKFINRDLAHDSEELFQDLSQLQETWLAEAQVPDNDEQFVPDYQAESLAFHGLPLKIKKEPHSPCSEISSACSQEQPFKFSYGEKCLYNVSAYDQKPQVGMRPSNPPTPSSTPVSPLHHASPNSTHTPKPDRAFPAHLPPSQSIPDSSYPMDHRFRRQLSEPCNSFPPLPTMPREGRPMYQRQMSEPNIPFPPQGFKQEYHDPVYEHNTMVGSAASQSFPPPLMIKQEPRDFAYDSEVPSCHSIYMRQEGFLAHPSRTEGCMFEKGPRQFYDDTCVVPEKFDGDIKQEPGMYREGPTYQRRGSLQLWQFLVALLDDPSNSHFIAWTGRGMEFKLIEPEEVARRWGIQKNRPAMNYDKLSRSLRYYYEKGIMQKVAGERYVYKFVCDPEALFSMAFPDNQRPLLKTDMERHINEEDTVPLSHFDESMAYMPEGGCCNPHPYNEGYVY
Chain of CRX (O43186 whole entry): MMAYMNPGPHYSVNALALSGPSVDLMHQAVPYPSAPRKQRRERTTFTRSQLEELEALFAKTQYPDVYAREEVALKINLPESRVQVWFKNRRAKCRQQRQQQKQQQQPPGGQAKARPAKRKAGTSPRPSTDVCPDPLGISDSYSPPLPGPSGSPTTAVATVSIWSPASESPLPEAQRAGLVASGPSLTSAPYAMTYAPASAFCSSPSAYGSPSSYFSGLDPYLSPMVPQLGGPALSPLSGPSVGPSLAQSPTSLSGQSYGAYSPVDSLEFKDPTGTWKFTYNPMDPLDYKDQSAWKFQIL

For the sequence TAGTTA, the binding signal was 1.07 fold enrichment (6-mer frequency, TF over GST control) with FEV; 1.19 fold enrichment (6-mer frequency, TF over GST control) with ETV5; 1.26 fold enrichment (6-mer frequency, TF over GST control) with HSF1; 1.11 fold enrichment (6-mer frequency, TF over GST control) with SPIC; 1.15 fold enrichment (6-mer frequency, TF over GST control) with ELF4; 1.26 fold enrichment (6-mer frequency, TF over GST control) with ELK4. The binding signal in the test with ETV2 is 1.09 fold enrichment (6-mer frequency, TF over GST control); with ELF3, 1.29 fold enrichment (6-mer frequency, TF over GST control); with CRX it was 1.54 fold enrichment (6-mer frequency, TF over GST control); in the test with ETV1, 1.05 fold enrichment (6-mer frequency, TF over GST control); in the test with ERF it was 1.18 fold enrichment (6-mer frequency, TF over GST control); with ETV3L, 1.1 fold enrichment (6-mer frequency, TF over GST control). Further, the binding signal with ETS2 was 1.12 fold enrichment (6-mer frequency, TF over GST control); with SPDEF, 1.06 fold enrichment (6-mer frequency, TF over GST control); in the test with ETV7, 1.1 fold enrichment (6-mer frequency, TF over GST control); with ELF5, 1.06 fold enrichment (6-mer frequency, TF over GST control); with ETV3 it was 1.12 fold enrichment (6-mer frequency, TF over GST control); in the test with ETV6, 1.16 fold enrichment (6-mer frequency, TF over GST control).
